# In PubChem BioAssay (NCI):
# About 79,000 compounds went through this panel and 15% of them were active in at least one assay; those are over-represented in the sample as a whole. Activity calls are given as the source filed them. No stated cut-off is given here; in the data, active means growth inhibition above about 70%; inactive means the rest. Residues, ends and D or L forms follow the SMILES beside them. *: point of attachment. Fmoc = O=C(OCC1c2ccccc2-c2ccccc21)*; Boc = CC(C)(C)OC(=O)*
# Experiment: NCI Yeast Anticancer Drug Screen. Data for the rad52 strain (AID 147);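 further: 0% = growth of vehicle-treated control cultures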
# Settings: S. cerevisiae rad52 mutant growth inhibition; at 1.2 µM; active compounds read high
# Outline: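 Compounds are applied to a genetically defined yeast strain lacking normal DNA damage repair, and inhibition of growth is expressed relative to cultures given vehicle only.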
row,Compound,growth inhibition
1,O=[N+]([O-])c1ccc2nc(=S)[nH]n2c1,-3% (inactive)
2,O=C(c1ccccc1)[C@H]1Nc2ccc(Cl)cc2[C@H]2OCCC[C@@H]12,-16% (inactive)
3,COc1cc([N+](=O)[O-])c2ncccc2c1Br,41% (inactive)
4,O=S(=O)(c1cccc(C(F)(F)F)c1)N1c2ccccc2-n2cccc2C1c1cccnc1 (configuration not stated),-23% (inactive)
5,CC(C)(C)OC(=O)NCCCCC(NC(=O)C(Cc1c[nH]c2ccccc12)NC(=O)OCC1c2ccccc2-c2ccccc21)C(=O)O (configuration not stated) (Fmoc-Trp-Lys(Boc)-OH; configuration not given here),-3% (inactive)

# Same assay, conditions: S. cerevisiae rad52 mutant growth inhibition; at 3.7 µM; active compounds read high
row,Compound,growth inhibition
1,CC(C)C(=O)CC(Sc1ccc(N)cc1)c1ccccc1 (configuration not stated),8% (inactive)
2,CC(C)OP(=O)(OC(C)C)/C(Cl)=N/Nc1ccc([N+](=O)[O-])cc1,-6% (inactive)
3,O=[N+]([O-])c1cc(Cl)ccc1S(=O)(=O)c1ccc(Cl)cc1[N+](=O)[O-],-8% (inactive)
4,CCCCCCNCCCNc1c2cc(OC)ccc2nc2cccc([N+](=O)[O-])c12,25% (inactive)
5,N#CCC(=O)N/N=C(\c1ccccc1)C(c1ccccc1)C1(O)C(=O)Nc2c(Cl)ccc(Cl)c21 (configuration not stated),0% (inactive)
6,CN(C)CCNCCCNc1c2ccccc2nc2cccc([N+](=O)[O-])c12,46% (inactive)
7,CCC[CH2][Ge]([CH2]CCC)([CH2]CCC)[O]C(=O)C(O)c1ccccc1 (configuration not stated),11% (inactive)
8,COc1ccc(-c2cc(-c3cc(C)cc(Cl)c3O)nc3[nH]c(=S)[nH]c(=S)c23)cc1,4% (inactive)
9,O=[N+]([O-])c1ccc(/C=C\c2ccc3c(c2)OCO3)c([N+](=O)[O-])c1,12% (inactive)
10,O=C1c2ccccc2N2OC3(N4CCCC4)CCCCC3C12c1ccccc1 (configuration not stated),1% (inactive)
11,CC(C)OC(=O)NNc1cc(Cl)ccc1Cl,18% (inactive)
12,Cc1oc2ccccc2c(=O)c1Cn1nnc2ccccc21,-2% (inactive)
13,CC1(C)OC(=O)C(=Cc2ccc([N+](=O)[O-])s2)C(=O)O1,-35% (inactive)
14,CCN(CC)CCCNc1ccc([N+](=O)[O-])c2nc3ccc(OC)cc3c(NCCCN(CC)CC)c12,6% (inactive)
15,COc1cccc(/C=C2\S/C(=N/Nc3nc(-c4ccc([N+](=O)[O-])cc4)cs3)NC2=O)c1O,21% (inactive)
16,OC(Cc1cccc2ccccc12)CN1CCC(c2ccccc2)CC1 (configuration not stated),66% (inactive)
17,C1=CCN([B-](c2ccccc2)[C+]2CCCCC2)C=C1,-4% (inactive)
18,O=[N+]([O-])c1cc[n+]([O-])c(Cl)c1,12% (inactive)

row,Compound,growth inhibition
1,CCCNC(=O)OCc1c(COC(=O)NCCC)c(-c2ccc(Cl)c(Cl)c2)n2c1CCC2,-7% (inactive)
2,CC1(C)CC(=O)C(C(=O)Nc2cccs2)=C(O)C1,7% (inactive)
3,O=C(NO)c1coc2ccccc2c1=O,-4% (inactive)
4,COc1ccc(C(C)c2cc3c(cc2OCC(C)=O)OCO3)cc1 (configuration not stated),0% (inactive)
5,CCS(=O)(=O)Nc1ccc(Nc2c3ccccc3nc3ccccc23)c(OC)c1,82% (active)
6,O=S(=O)(c1ccccc1)N1CN2CN(C1)CN(S(=O)(=O)c1ccccc1)C2,-2% (inactive)
7,CC1=NN(C(=O)c2ccccc2O)C(=O)/C1=C/c1ccco1,16% (inactive)
8,O=C1C=C(Br)C(=O)c2ccccc21,19% (inactive)
9,C[N+](C)([O-])CCCNc1c2ccccc2nc2cccc([N+](=O)[O-])c12,86% (active)
10,Cc1cccc2c(NCCCN(C)C)c3c([N+](=O)[O-])ccc(C)c3nc12,91% (active)
11,OC1(c2ccccc2)C2CC=CC2C1(c1ccccc1)c1ccccc1 (configuration not stated),-1% (inactive)
12,C[n+]1c(-c2ccc(/C=N/NC(=O)c3ccc(C(=O)N/N=C/c4ccc(-c5cn6ccccc6[n+]5C)cc4)cc3)cc2)cn2ccccc21,14% (inactive)
13,CCN(CC)CCC(=O)Nc1ccc2sc3ccccc3c(=O)c2n1,70% (active)
14,O=[N+]([O-])c1ccc2nc(=S)[nH]n2c1,-2% (inactive)
15,O=C(c1ccccc1)[C@H]1Nc2ccc(Cl)cc2[C@H]2OCCC[C@@H]12,-40% (inactive)
16,COc1cc([N+](=O)[O-])c2ncccc2c1Br,41% (inactive)
17,O=S(=O)(c1cccc(C(F)(F)F)c1)N1c2ccccc2-n2cccc2C1c1cccnc1 (configuration not stated),7% (inactive)
18,CC(C)(C)OC(=O)NCCCCC(NC(=O)C(Cc1c[nH]c2ccccc12)NC(=O)OCC1c2ccccc2-c2ccccc21)C(=O)O (configuration not stated) (Fmoc-Trp-Lys(Boc)-OH; configuration not given here),0% (inactive)

# Same assay, conditions: S. cerevisiae rad52 mutant growth inhibition; at 11.0 µM; active compounds read high
row,Compound,growth inhibition
1,CC(C)C(=O)CC(Sc1ccc(N)cc1)c1ccccc1 (configuration not stated),23% (inactive)
2,CC(C)OP(=O)(OC(C)C)/C(Cl)=N/Nc1ccc([N+](=O)[O-])cc1,52% (inactive)
3,O=[N+]([O-])c1cc(Cl)ccc1S(=O)(=O)c1ccc(Cl)cc1[N+](=O)[O-],40% (inactive)
4,CCCCCCNCCCNc1c2cc(OC)ccc2nc2cccc([N+](=O)[O-])c12,73% (active)
5,N#CCC(=O)N/N=C(\c1ccccc1)C(c1ccccc1)C1(O)C(=O)Nc2c(Cl)ccc(Cl)c21 (configuration not stated),3% (inactive)
6,CN(C)CCNCCCNc1c2ccccc2nc2cccc([N+](=O)[O-])c12,80% (active)
7,CCC[CH2][Ge]([CH2]CCC)([CH2]CCC)[O]C(=O)C(O)c1ccccc1 (configuration not stated),45% (inactive)
8,COc1ccc(-c2cc(-c3cc(C)cc(Cl)c3O)nc3[nH]c(=S)[nH]c(=S)c23)cc1,6% (inactive)
9,O=[N+]([O-])c1ccc(/C=C\c2ccc3c(c2)OCO3)c([N+](=O)[O-])c1,26% (inactive)
10,O=C1c2ccccc2N2OC3(N4CCCC4)CCCCC3C12c1ccccc1 (configuration not stated),10% (inactive)
11,CC(C)OC(=O)NNc1cc(Cl)ccc1Cl,41% (inactive)
12,Cc1oc2ccccc2c(=O)c1Cn1nnc2ccccc21,0% (inactive)
13,CC1(C)OC(=O)C(=Cc2ccc([N+](=O)[O-])s2)C(=O)O1,-31% (inactive)
14,CCN(CC)CCCNc1ccc([N+](=O)[O-])c2nc3ccc(OC)cc3c(NCCCN(CC)CC)c12,9% (inactive)
15,COc1cccc(/C=C2\S/C(=N/Nc3nc(-c4ccc([N+](=O)[O-])cc4)cs3)NC2=O)c1O,58% (inactive)
16,OC(Cc1cccc2ccccc12)CN1CCC(c2ccccc2)CC1 (configuration not stated),69% (inactive)
17,C1=CCN([B-](c2ccccc2)[C+]2CCCCC2)C=C1,1% (inactive)
18,O=[N+]([O-])c1cc[n+]([O-])c(Cl)c1,10% (inactive)

row,Compound,growth inhibition
1,CCCNC(=O)OCc1c(COC(=O)NCCC)c(-c2ccc(Cl)c(Cl)c2)n2c1CCC2,-5% (inactive)
2,CC1(C)CC(=O)C(C(=O)Nc2cccs2)=C(O)C1,17% (inactive)
3,O=C(NO)c1coc2ccccc2c1=O,-2% (inactive)
4,COc1ccc(C(C)c2cc3c(cc2OCC(C)=O)OCO3)cc1 (configuration not stated),1% (inactive)
5,CCS(=O)(=O)Nc1ccc(Nc2c3ccccc3nc3ccccc23)c(OC)c1,88% (active)
6,O=S(=O)(c1ccccc1)N1CN2CN(C1)CN(S(=O)(=O)c1ccccc1)C2,-15% (inactive)
7,CC1=NN(C(=O)c2ccccc2O)C(=O)/C1=C/c1ccco1,76% (active)
8,O=C1C=C(Br)C(=O)c2ccccc21,94% (active)
9,C[N+](C)([O-])CCCNc1c2ccccc2nc2cccc([N+](=O)[O-])c12,94% (active)
10,Cc1cccc2c(NCCCN(C)C)c3c([N+](=O)[O-])ccc(C)c3nc12,94% (active)
11,OC1(c2ccccc2)C2CC=CC2C1(c1ccccc1)c1ccccc1 (configuration not stated),4% (inactive)
12,C[n+]1c(-c2ccc(/C=N/NC(=O)c3ccc(C(=O)N/N=C/c4ccc(-c5cn6ccccc6[n+]5C)cc4)cc3)cc2)cn2ccccc21,29% (inactive)
13,CCN(CC)CCC(=O)Nc1ccc2sc3ccccc3c(=O)c2n1,92% (active)
14,O=[N+]([O-])c1ccc2nc(=S)[nH]n2c1,-2% (inactive)
15,O=C(c1ccccc1)[C@H]1Nc2ccc(Cl)cc2[C@H]2OCCC[C@@H]12,-19% (inactive)
16,COc1cc([N+](=O)[O-])c2ncccc2c1Br,47% (inactive)
17,O=S(=O)(c1cccc(C(F)(F)F)c1)N1c2ccccc2-n2cccc2C1c1cccnc1 (configuration not stated),87% (active)
18,CC(C)(C)OC(=O)NCCCCC(NC(=O)C(Cc1c[nH]c2ccccc12)NC(=O)OCC1c2ccccc2-c2ccccc21)C(=O)O (configuration not stated) (Fmoc-Trp-Lys(Boc)-OH; configuration not given here),-2% (inactive)
